Results on 38 molecules are retold here after PubChem BioAssay (NCI).

About 83,000 compounds went through this panel and 20% of them were active in at least one assay; those are over-represented in the sample as a whole.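 Testing used 96-well plates and a 48-hour single-concentration exposure. Example: -40 means 40% of the starting cells died.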 A number with no mark means an inactive call. The source made the active and inactive calls. How the source made its calls: active means growth percent below 10; inactive means the rest.

One test deals with UACC-257 melanoma. As to the kind of experiment: NCI-60 one-dose screen, 48 h (100 = growth as untreated, 0 = no growth, -100 = all killed). The note with it: 10 µM unless noted.
For the molecule `O=C1COCCN1c1ccc(NCc2cn(C(=O)c3ccc(Cl)cc3)c3ccccc23)cc1`, the growth was 33.6%.

Regarding `COc1ccc(-c2cnc3ccccc3n2)cc1`, the growth was 104%.

For `CCOC(=O)C1=C(N)Oc2c(sc3c(C)cccc23)C1c1ccc(OC)cc1` (stereo unspecified), the growth was 46.8%.

As for `FC(F)(F)c1cc(Nc2ccc3c(OCCCN4CCOCC4)cccc3n2)ccc1Cl`, the growth was 96.6%.

As for `COc1cc(C(=O)c2cc(C)c3[nH]c4ccc(O)cc4c3c2C)cc(OC)c1OC`, the growth is 64.8%.

As to `Cc1ccc(C(=O)N/N=C/c2cccc(Oc3ccccc3)c2)cn1`, the growth was 72.4%.

Take `CC(=O)CC(c1cccs1)c1c(-c2ccccc2)[nH]c2ccccc12` (stereo unspecified): the growth was 103%.

For the molecule `NC(=O)C1(Nc2ccc(Br)cc2)CCCC1`, the growth is 101%.

For `COc1ccc(-c2c(C(=O)NS(C)(=O)=O)n(Cc3cccc(C(F)(F)F)c3)c3ccccc23)cc1`, the growth was 95.2%.

`O=C1NC(=O)C(c2ccccc2)(c2ccccc2)N1Cc1cn(-c2c3ccccc3nc3ccccc23)nn1`: the growth was 89.1%.

On to `CCCCn1c(-c2ccc(C(=O)O/N=C(\N)c3ccc(OC)cc3)cc2)nc(-c2ccccc2)c1-c1ccccc1`, for which the growth is 43.7%.

For the molecule `COc1cc(Nc2nc(NCCN)nc3cc[nH]c(=O)c23)cc(OC)c1`, the growth is 72.5%.

`COc1ccc(-c2[nH]c3ccc(OC)cc3c2/C=C(\C#N)S(=O)(=O)c2ccccc2)cc1`: the growth is 81.7%.

For the molecule `COc1ccc(C2=Nn3c(nnc3-c3cc(Cl)cc(Cl)c3Cl)SC2)cc1`, the growth was 37%.

For the molecule `COc1ccc(C(=S)N2CCN(c3cccc(C)c3)CC2)cc1OC`, the growth was 77.7%.

Consider `COc1cc(CCCO)c(OC)c(OC)c1OC`, for which the growth was 103%.

Regarding `O=C(Nc1nc2ccc(F)cc2s1)c1cccnc1Nc1ccc(Cl)cc1Cl`, the growth is 28.1%.

Turning to `Cc1cccc2c3c(sc12)C(c1ccc(F)cc1)C(C#N)=C(N)O3` (stereo unspecified), the growth is 68.2%.

For the molecule `BrCCCc1n(Cc2ccc3ccccc3c2)c2ccccc2[n+]1Cc1ccc2ccccc2c1`, the growth was -55.7% (active).

For the molecule `CCOC(=O)Cn1c(C)c(/C=N/NC(=O)c2cc3c(ccc4ccccc43)o2)c2ccccc21`, the growth was 41.5%.

For the molecule `CCOC(=O)c1sc2ncc(-c3ccc(OC)cc3)n2c1C`, the growth was 105%.

For the molecule `O=c1c2cccc(F)c2sc2c(NCCCNCCO)nc3ccccc3c12`, the growth is 85.6%.

Consider `CNCCCNc1nc2ccccc2c2c(=O)c3cc(F)ccc3sc12`, for which the growth was 91.6%.

`CC(=O)OC[C@H]1OC(Sc2sc(C(=O)c3ccc(Cl)cc3)c(N)c2-c2nc3ccccc3s2)[C@H](OC(C)=O)[C@@H](OC(C)=O)[C@@H]1OC(C)=O` (stereo partly specified): the growth is 96.6%.

Take `OC(c1ccccc1)C(NC(Cc1ccccc1)c1ccccc1)c1ccccc1` (stereo unspecified): the growth was 91.6%.

Regarding `CCOC(=O)c1cn2ncnc(Oc3ccc(NC(=O)NCCN(C)C)c(Cl)c3)c2c1C`, the growth was -4.6% (active).

Take `Cc1nc2ccccc2c(/C=C/c2ccccc2)c1C(=O)/C=C/c1ccc(C(F)(F)F)cc1`: the growth is -21.9% (active).

Take `Cc1[nH]c(C(=O)Nc2ccc(C(=O)NCCN)cc2OC(C)C)c(Cl)c1Cl`: the growth is 105%.

For `CN1CCN(c2ccc(-c3cnc4c(-c5csc6ccccc56)cnn4c3)cc2)CC1`, the growth was -76.3% (active).

Turning to `c1ccc(-c2nc3sc(-c4ccccc4)cn3n2)cc1`, the growth is 86%.

Consider `COc1c(B(O)O)cc(F)cc1-c1nc2ccc3[nH]ncc3c2c2c1CCCC2`, for which the growth is 20.1%.

Take `CNCCCC12CCC(c3ccccc31)c1ccccc12`: the growth is 95.9%.

In the case of `C=C1C(=O)O[C@H]2[C@H]1CC/C(COC(=O)C(C)c1ccc(CC(C)C)cc1)=C\CC[C@@]1(C)O[C@@H]21` (stereo partly specified), the growth is 47.9%.

`CC1=C(C)C(=O)C(Nc2cccc(C(=O)OC(C)(C)C)c2)=C(Br)C1=O`: the growth is 87.3%.

Take `COc1ccc(C2CC(c3ccc(Nc4ccnc5cc(Cl)ccc45)cc3)=NN2C=O)cc1` (stereo unspecified): the growth is 93.5%.

Consider `Cc1nc(NC(=O)COc2ccc(/C=C3\Cc4ccc(Cl)cc4C3=O)cc2)sc1C`, for which the growth is 110%.

Turning to `Cc1ccc2c(-c3cc(-c4ccccc4)nc(N)c3C#N)cc(=O)oc2c1`, the growth was 101%.

`CN(C)c1ccc(/C=N\Nc2cc(=O)[nH]c3ccc(Cl)cc23)cc1`: the growth is 98.1%.

The test system of a further test is M14 melanoma. Described as above. The note with it: 10 µM unless noted.
Turning to `O=C1COCCN1c1ccc(NCc2cn(C(=O)c3ccc(Cl)cc3)c3ccccc23)cc1`, the growth is 74.1%.

In the case of `COc1ccc(-c2cnc3ccccc3n2)cc1`, the growth was 100%.

In the case of `CCOC(=O)C1=C(N)Oc2c(sc3c(C)cccc23)C1c1ccc(OC)cc1` (stereo unspecified), the growth was 21.7%.

With `FC(F)(F)c1cc(Nc2ccc3c(OCCCN4CCOCC4)cccc3n2)ccc1Cl`, the growth is 40.4%.

Consider `COc1cc(C(=O)c2cc(C)c3[nH]c4ccc(O)cc4c3c2C)cc(OC)c1OC`, for which the growth was 22.3%.

As for `Cc1ccc(C(=O)N/N=C/c2cccc(Oc3ccccc3)c2)cn1`, the growth was 50%.

`CC(=O)CC(c1cccs1)c1c(-c2ccccc2)[nH]c2ccccc12` (stereo unspecified): the growth was 94.5%.

On to `NC(=O)C1(Nc2ccc(Br)cc2)CCCC1`, for which the growth is 97.1%.

Take `COc1ccc(-c2c(C(=O)NS(C)(=O)=O)n(Cc3cccc(C(F)(F)F)c3)c3ccccc23)cc1`: the growth is 94.6%.

In the case of `O=C1NC(=O)C(c2ccccc2)(c2ccccc2)N1Cc1cn(-c2c3ccccc3nc3ccccc23)nn1`, the growth was 96.2%.

Regarding `CCCCn1c(-c2ccc(C(=O)O/N=C(\N)c3ccc(OC)cc3)cc2)nc(-c2ccccc2)c1-c1ccccc1`, the growth is 51.3%.

On to `COc1cc(Nc2nc(NCCN)nc3cc[nH]c(=O)c23)cc(OC)c1`, for which the growth was 49.7%.

In the case of `COc1ccc(-c2[nH]c3ccc(OC)cc3c2/C=C(\C#N)S(=O)(=O)c2ccccc2)cc1`, the growth was 25.3%.

For `COc1ccc(C2=Nn3c(nnc3-c3cc(Cl)cc(Cl)c3Cl)SC2)cc1`, the growth is -45.3% (active).

Take `COc1ccc(C(=S)N2CCN(c3cccc(C)c3)CC2)cc1OC`: the growth is 38.4%.

Turning to `COc1cc(CCCO)c(OC)c(OC)c1OC`, the growth was 110%.

On to `O=C(Nc1nc2ccc(F)cc2s1)c1cccnc1Nc1ccc(Cl)cc1Cl`, for which the growth was 37%.

With `Cc1cccc2c3c(sc12)C(c1ccc(F)cc1)C(C#N)=C(N)O3` (stereo unspecified), the growth is 10.4%.

Regarding `BrCCCc1n(Cc2ccc3ccccc3c2)c2ccccc2[n+]1Cc1ccc2ccccc2c1`, the growth is -60.4% (active).

As for `CCOC(=O)Cn1c(C)c(/C=N/NC(=O)c2cc3c(ccc4ccccc43)o2)c2ccccc21`, the growth was 16.8%.

Regarding `CCOC(=O)c1sc2ncc(-c3ccc(OC)cc3)n2c1C`, the growth is 95.3%.

As to `O=c1c2cccc(F)c2sc2c(NCCCNCCO)nc3ccccc3c12`, the growth was -58.5% (active).

As for `CNCCCNc1nc2ccccc2c2c(=O)c3cc(F)ccc3sc12`, the growth was -53.2% (active).

Consider `CC(=O)OC[C@H]1OC(Sc2sc(C(=O)c3ccc(Cl)cc3)c(N)c2-c2nc3ccccc3s2)[C@H](OC(C)=O)[C@@H](OC(C)=O)[C@@H]1OC(C)=O` (stereo partly specified), for which the growth was 89.6%.

For `OC(c1ccccc1)C(NC(Cc1ccccc1)c1ccccc1)c1ccccc1` (stereo unspecified), the growth was 91.8%.

For `CCOC(=O)c1cn2ncnc(Oc3ccc(NC(=O)NCCN(C)C)c(Cl)c3)c2c1C`, the growth was -40.6% (active).

On to `Cc1nc2ccccc2c(/C=C/c2ccccc2)c1C(=O)/C=C/c1ccc(C(F)(F)F)cc1`, for which the growth is -31.3% (active).

Consider `Cc1[nH]c(C(=O)Nc2ccc(C(=O)NCCN)cc2OC(C)C)c(Cl)c1Cl`, for which the growth is -31.1% (active).

`CN1CCN(c2ccc(-c3cnc4c(-c5csc6ccccc56)cnn4c3)cc2)CC1`: the growth is -71.8% (active).

As for `c1ccc(-c2nc3sc(-c4ccccc4)cn3n2)cc1`, the growth is 86.7%.

For the molecule `COc1c(B(O)O)cc(F)cc1-c1nc2ccc3[nH]ncc3c2c2c1CCCC2`, the growth was 28.3%.

Consider `CNCCCC12CCC(c3ccccc31)c1ccccc12`, for which the growth is 80.4%.

For `C=C1C(=O)O[C@H]2[C@H]1CC/C(COC(=O)C(C)c1ccc(CC(C)C)cc1)=C\CC[C@@]1(C)O[C@@H]21` (stereo partly specified), the growth is 16.1%.

In the case of `CC1=C(C)C(=O)C(Nc2cccc(C(=O)OC(C)(C)C)c2)=C(Br)C1=O`, the growth was 95.1%.

Take `COc1ccc(C2CC(c3ccc(Nc4ccnc5cc(Cl)ccc45)cc3)=NN2C=O)cc1` (stereo unspecified): the growth is 50.5%.

On to `Cc1nc(NC(=O)COc2ccc(/C=C3\Cc4ccc(Cl)cc4C3=O)cc2)sc1C`, for which the growth was 114%.

`Cc1ccc2c(-c3cc(-c4ccccc4)nc(N)c3C#N)cc(=O)oc2c1`: the growth was 108%.

As to `CN(C)c1ccc(/C=N\Nc2cc(=O)[nH]c3ccc(Cl)cc23)cc1`, the growth was 94.5%.
